# Measured values: the supplement of paper PMC8728848
# This excerpt belongs to a sample that is enriched for the strongest signals.
# How the values were obtained:
# Test in all cases: glycan array binding signal (z-score within array); higher = stronger binding
# Conditions in all cases: glycan notation: IUPAC condensed, linker removed
# Fuc(a1-2)Gal = target: Fuc(a1-2)Gal
# Summary of the method: (§1)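 The Consortium for Functional Glycomics database supplied 3228 glycan arrays, of which those lacking an available protein sequence were dropped. The binding signal, a within-array Z-score, was averaged across arrays of the same protein sequence and across linkers. Negative scores can be read as non-binding.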
# [1] = target: Fuc(a1-2)Gal(b1-3)GlcNAc(b1-2)Man(a1-3)[Fuc(a1-2)Gal(b1-3)GlcNAc(b1-2)Man(a1-6)]Man(b1-4)GlcNAc(b1-4)GlcNAc
# Summary of the method: as §1
# [2] = target: Fuc(a1-2)Gal(b1-3)GlcNAc(b1-3)[Neu5Ac(a2-6)Gal(b1-4)GlcNAc(b1-6)]Gal(b1-4)Glc
# Summary of the method: as §1
# Fuc(a1-2)Gal(b1-4)Glc = target: Fuc(a1-2)Gal(b1-4)Glc
# Summary of the method: as §1
# [3] = target: Fuc(a1-2)Gal(b1-4)GlcNAc(b1-2)Man
# Summary of the method: as §1
# [4] = target: Fuc(a1-2)[Gal(a1-3)]Gal(b1-4)GlcNAc
# Summary of the method: as §1
# [5] = target: Fuc(a1-2)[Gal(a1-3)]Gal(b1-4)GlcNAc(b1-2)Man(a1-3)[Fuc(a1-2)[Gal(a1-3)]Gal(b1-4)GlcNAc(b1-2)Man(a1-6)]Man(b1-4)GlcNAc(b1-4)GlcNAc
# Summary of the method: as §1
# [6] = target: Fuc(a1-2)[Gal(a1-3)]Gal(b1-4)[Fuc(a1-3)]GlcNAc
# Summary of the method: as §1
# [7] = target: Fuc(a1-2)[GalNAc(a1-3)]Gal(b1-3)GlcNAc(b1-6)GalNAc
# Summary of the method: as §1
# [8] = target: Fuc(a1-3)[Gal(b1-4)]GlcNAc(b1-6)GalNAc
# Summary of the method: as §1
# [9] = target: Gal(a1-3)Gal(b1-3)[Fuc(a1-4)]GlcNAc(b1-2)Man(a1-3)[Gal(a1-3)Gal(b1-3)[Fuc(a1-4)]GlcNAc(b1-2)Man(a1-6)]Man(b1-4)GlcNAc(b1-4)GlcNAc
# Summary of the method: as §1
# [10] = target: Gal(a1-3)Gal(b1-4)GlcNAc(b1-2)Man
# Summary of the method: as §1
# Gal(a1-3)GalNAc = target: Gal(a1-3)GalNAc
# Summary of the method: as §1
# Gal(b1-2)Gal = target: Gal(b1-2)Gal
# Summary of the method: as §1
# [11] = target: Gal(b1-3)GlcNAc(b1-6)Gal(b1-4)GlcNAc
# Summary of the method: as §1
# [12] = target: Gal(b1-4)GlcNAc(b1-2)Man(a1-3)[Man(a1-6)]Man(b1-4)GlcNAc(b1-4)GlcNAc
# Summary of the method: as §1
# [13] = target: Gal(b1-4)GlcNAc(b1-3)Gal(b1-3)GalNAc
# Summary of the method: as §1
# [14] = target: Gal(b1-4)GlcNAc(b1-3)Gal(b1-4)GlcNAc(b1-2)[Gal(b1-4)GlcNAc(b1-3)Gal(b1-4)GlcNAc(b1-6)]Man(a1-6)[Gal(b1-4)GlcNAc(b1-3)Gal(b1-4)GlcNAc(b1-2)Man(a1-3)]Man(b1-4)GlcNAc(b1-4)[Fuc(a1-6)]GlcNAc
# Summary of the method: as §1
# [15] = target: Gal(b1-4)GlcNAc(b1-3)Gal(b1-4)GlcNAc(b1-3)Gal(b1-4)GlcNAc(b1-3)Gal(b1-4)GlcNAc(b1-2)Man(a1-3)[Gal(b1-4)GlcNAc(b1-3)Gal(b1-4)GlcNAc(b1-3)Gal(b1-4)GlcNAc(b1-3)Gal(b1-4)GlcNAc(b1-2)Man(a1-6)]Man(b1-4)GlcNAc(b1-4)[Fuc(a1-6)]GlcNAc
# Summary of the method: as §1
# [16] = target: Gal(b1-4)GlcNAc(b1-3)Gal(b1-4)GlcNAc(b1-3)Gal(b1-4)GlcNAc(b1-3)Gal(b1-4)GlcNAc(b1-3)Gal(b1-4)GlcNAc(b1-2)Man(a1-3)[Gal(b1-4)GlcNAc(b1-3)Gal(b1-4)GlcNAc(b1-3)Gal(b1-4)GlcNAc(b1-3)Gal(b1-4)GlcNAc(b1-3)Gal(b1-4)GlcNAc(b1-2)Man(a1-6)]Man(b1-4)GlcNAc(b1-4)[Fuc(a1-6)]GlcNAc
# Summary of the method: as §1
# [17] = target: Gal(b1-4)GlcNAc(b1-3)[GlcNAc(b1-6)]Gal(b1-4)GlcNAc
# Summary of the method: as §1
# Gal6S(b1-4)Glc6S = target: Gal6S(b1-4)Glc6S
# Summary of the method: as §1
# [18] = target: GalNAc(b1-4)GlcNAc(b1-3)GalNAc(b1-4)GlcNAc
# Summary of the method: as §1
# [19] = target: GlcNAc(a1-3)Gal(b1-4)GlcNAc
# Summary of the method: as §1
# [20] = target: GlcNAc(a1-6)Gal(b1-4)GlcNAc
# Summary of the method: as §1
# [21] = target: GlcNAc(b1-2)[GlcNAc(b1-6)]Man(a1-6)[GlcNAc(b1-2)Man(a1-3)]Man(b1-4)GlcNAc(b1-4)GlcNAc
# Summary of the method: as §1
# [22] = target: GlcNAc(b1-3)Gal(b1-4)GlcNAc(b1-2)Man(a1-3)[GlcNAc(b1-3)Gal(b1-4)GlcNAc(b1-2)Man(a1-6)]Man(b1-4)GlcNAc(b1-4)[Fuc(a1-6)]GlcNAc
# Summary of the method: as §1
# GlcNAc(b1-3)GalNAc = target: GlcNAc(b1-3)GalNAc
# Summary of the method: as §1
# [23] = target: Kdn(a2-3)Gal(b1-4)[Fuc(a1-3)]GlcNAc
# Summary of the method: as §1
# [24] = target: Neu5Ac(a2-3)Gal(b1-3)GlcNAc
# Summary of the method: as §1
# [25] = target: Neu5Ac(a2-3)Gal(b1-3)GlcNAc(b1-2)Man
# Summary of the method: as §1
# [26] = target: Neu5Ac(a2-3)Gal(b1-4)GlcNAc(b1-2)[Neu5Ac(a2-3)Gal(b1-4)GlcNAc(b1-6)]Man(a1-6)[Neu5Ac(a2-3)Gal(b1-4)GlcNAc(b1-2)Man(a1-3)][GlcNAc(b1-4)]Man(b1-4)GlcNAc(b1-4)GlcNAc
# Summary of the method: as §1
# [27] = target: Neu5Ac(a2-3)Gal(b1-4)GlcNAc(b1-3)Gal(b1-4)GlcNAc(b1-3)Gal(b1-4)GlcNAc(b1-2)Man(a1-3)[Neu5Ac(a2-3)Gal(b1-4)GlcNAc(b1-3)Gal(b1-4)GlcNAc(b1-3)Gal(b1-4)GlcNAc(b1-2)Man(a1-6)]GalNAc
# Summary of the method: as §1
# [28] = target: Neu5Ac(a2-3)Gal(b1-4)[Fuc(a1-3)]GlcNAc6S
# Summary of the method: as §1
# [29] = target: Neu5Ac(a2-6)Gal(b1-4)GlcNAc(b1-2)Man(a1-3)[Neu5Ac(a2-3)Gal(b1-4)GlcNAc(b1-2)Man(a1-6)]Man(b1-4)GlcNAc(b1-4)GlcNAc
# Summary of the method: as §1
# Neu5Ac(a2-8)Neu5Ac = target: Neu5Ac(a2-8)Neu5Ac
# Summary of the method: as §1
# [30] = target: Neu5Ac(a2-8)Neu5Ac(a2-3)Gal(b1-4)Glc
# Summary of the method: as §1
# Neu5Ac(b2-6)GalNAc = target: Neu5Ac(b2-6)GalNAc
# Summary of the method: as §1
# Neu5Gc(a2-6)GalNAc = target: Neu5Gc(a2-6)GalNAc
# Summary of the method: as §1
binder,measurement,setting,value
Loc1 (Escherichia coli) (protein) APCALTNVGEQRGTYILKPLSMKGNLTAEKIENTGNIIECTDLQETTNAIKVHFLTQNALKFKVGSRHYIINFPFEYDGKKIELPGKSSYNLEEMLSAINFTIPYSIASVSDSSNTADIFPGTPFPLLFEIEVSSCTGNNTNCNSVRFNYNLNTILQVNLMTHHHHHH,glycan array binding signal (z-score),Fuc(a1-2)Gal,0.363
same,glycan array binding signal (z-score),[1],-1.09
same,glycan array binding signal (z-score),[2],-0.102
same,glycan array binding signal (z-score),Fuc(a1-2)Gal(b1-4)Glc,-0.622
same,glycan array binding signal (z-score),[3],-0.607
same,glycan array binding signal (z-score),[4],2
same,glycan array binding signal (z-score),[5],1.97
same,glycan array binding signal (z-score),[6],-0.548
same,glycan array binding signal (z-score),[7],-0.51
same,glycan array binding signal (z-score),[8],3.45
same,glycan array binding signal (z-score),[9],-0.81
same,glycan array binding signal (z-score),[10],0.198
same,glycan array binding signal (z-score),Gal(a1-3)GalNAc,7.25
same,glycan array binding signal (z-score),Gal(b1-2)Gal,1.18
same,glycan array binding signal (z-score),[11],0.216
same,glycan array binding signal (z-score),[12],-0.747
same,glycan array binding signal (z-score),[13],0.355
same,glycan array binding signal (z-score),[14],2.29
same,glycan array binding signal (z-score),[15],2.43
same,glycan array binding signal (z-score),[16],1.98
same,glycan array binding signal (z-score),[17],-0.48
same,glycan array binding signal (z-score),Gal6S(b1-4)Glc6S,0.298
same,glycan array binding signal (z-score),[18],0.68
same,glycan array binding signal (z-score),[19],-0.527
same,glycan array binding signal (z-score),[20],2.41
same,glycan array binding signal (z-score),[21],3.01
same,glycan array binding signal (z-score),[22],0.259
same,glycan array binding signal (z-score),GlcNAc(b1-3)GalNAc,-0.454
same,glycan array binding signal (z-score),[23],-0.405
same,glycan array binding signal (z-score),[24],-0.838
same,glycan array binding signal (z-score),[25],-0.478
same,glycan array binding signal (z-score),[26],-0.322
same,glycan array binding signal (z-score),[27],2.75
same,glycan array binding signal (z-score),[28],0.57
same,glycan array binding signal (z-score),[29],0.21
same,glycan array binding signal (z-score),Neu5Ac(a2-8)Neu5Ac,0.04
same,glycan array binding signal (z-score),[30],8.5
same,glycan array binding signal (z-score),Neu5Ac(b2-6)GalNAc,-0.643
same,glycan array binding signal (z-score),Neu5Gc(a2-6)GalNAc,0.381
